Screening data: PubChem BioAssay, National Center for Advancing Translational Sciences (NCATS)
Shown are actives, neighbours in structure and some others; about 17% of the full set was active somewhere.
ATXN viability: cell viability loss in ATXN counter-screen; S2 cells (HEK-293 line with an ATXN2-luciferase reporter) viability, CellTiter-Fluor protease fluorescence, 24 h; Potency, µM (series often up to 56.7 µM), most hits filed as cytotoxic; 400,000 tested, 0.49% active; AID 651635; note: nearly all actives have a fitted effect of over 40% in size
ATXN2 expr inh: reduces ATXN2 reporter expression in HEK-293 cells | HEK-293 ATXN2-luciferase reporter, luminescence, 24 h | Potency, µM (doses to about 57 µM), hits mostly inhibitors | 360,000 tested, 0.72% active | AID 1745845; note: nearly all actives have a fitted effect of over 55% in size
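ATXN2-luciferase reporter cells (luciferase flanked by upstream and downstream ATXN2 gene portions) were treated 24 h at 37 °C with compounds at up to 57 uM. SteadyGlo luminescence gave expression; GF-AFC fluorescence gave viability.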
DT40 TDP1 no CPT: qHTS for Inhibitors of human tyrosyl-DNA phosphodiesterase 1 (TDP1): qHTS in cells in absence of CPT | DT40 Tdp1-/- hTDP1 cells, no CPT, ATP luminescence, 48 h | Potency, µM (top dose mostly 46.2 µM), most hits filed as inhibitors | 420,000 tested, 15% active | AID 686978, 2013; note: nearly all actives have a fitted effect of over 55% in size
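No-CPT arm: Tdp1-/-;hTDP1 DT40 cells (400/well) plus compounds, incubated ≥48 hr at 37 °C. Readout CellTiter-Glo luminescence.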
TDP1 cell CPT: growth inhibition of DT40 Tdp1-/-;hTDP1 cells with camptothecin (screen for TDP1 inhibitors); Potency, µM (doses to about 46.2 µM), most hits filed as inhibitors; chicken DT40 Tdp1-/-;hTDP1 cells + 20 nM CPT, ATP luminescence, 48 h; AID 686979; 420,000 tested, 12% active; note: nearly all actives have a fitted effect of over 55% in size
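Chicken DT40 Tdp1-/- cells stably complemented with human TDP1 were seeded at 400 cells/well in medium containing 20 nM camptothecin, exposed to pin-transferred compounds, and grown at 37 °C for at least 48 hr. Viability was read as ATP luminescence.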
HepG2 tox: kills HepG2 cells in TGF-b inhibitor counter-screen; Potency, µM (titrated, usually from 46.1 µM), usual class: cytotoxic; HepG2 CAGA-GFP viability, ATP luminescence, 18 h; 410,000 tested, 0.76% active
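CellTiter-Glo luminescence gave cytotoxicity after 18 hours at 37 degrees C. The cells were HepG2 CAGA-GFP in 1% FBS DMEM, stimulated with 500 pg/mL TGF-beta after compound addition. %Activity was normalised to no-cell wells (complete cell-killing) and DMSO (no toxicity), and curves were fitted and classified.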
TGFb inhibitor: TGF-b pathway inhibition. HepG2 CAGA-GFP TGF-b/SMAD3 reporter, GFP fluorescence, 18 h; TGF-beta stimulated, 500 pg/mL final. Potency, µM (top dose mostly 46.1 µM), usual class: inhibitors. 410,000 tested, 1.2% active; note: nearly all actives have a fitted effect of over 65% in size
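First, reporter cells (HEPG2 CAGA-GFP) rested 2 h at 37 degrees C. Next, compounds were pinned in and TGF-beta added to 500 pg/mL final. After 18 h, GFP was imaged per cell and summed per well.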
Numbers stand for hits; i = inactive; ? = inconclusive; nt = no result shown. Calls come from the whole dose curve; as a rule, active = well fitted curve in the direction sought with a large enough effect; inconclusive = small, poorly fitted or top-dose-only effect, or another doubt; inactive = no such curve, though single readings can be large; an effect the other way counts as inactive or inconclusive.

SMILES | ATXN viability | ATXN2 expr inh | DT40 TDP1 no CPT | TDP1 cell CPT | HepG2 tox | TGFb inhibitor
C#CCNC(=O)C1CCN(c2ccc(S(=O)(=O)N3CCOCC3)cc2Cl)CC1 | i | i | ? | i | i | i
NC(=O)COC(=O)c1c2c(nc3ccccc13)CCCCC2 | i | i | i | i | i | i
CN1C(=O)c2ccc(C(=O)Nc3ccc4c(c3)OCO4)cc2C1=O | i | i | i | i | i | i
CS(=O)(=O)Nc1ccc(C2=NN(C(=O)c3ccco3)C(c3ccccc3F)C2)cc1 (configuration not stated) | ? | i | 18.4µM | ? | i | i
CCC(c1nc2ccccc2[nH]1)n1c(=O)c(-c2ccco2)nc2ccccc21 (configuration not stated) | nt | nt | 18.4µM | 20.6µM | nt | nt
CC1CCCCN1C(=O)Cn1c(SCC(=O)N(C)c2ccccc2)nc2ccccc21 (configuration not stated) | ? | i | ? | ? | i | i
O=[N+]([O-])c1ccc2c(c1)c(-c1ccccc1)nc1nncn12 | ? | i | 7.3µM | i | i | i
Cc1ccc(S(=O)(=O)NC(=O)C2(C)CCN2C(=O)Cc2cccs2)cc1 (configuration not stated) | i | i | i | i | i | i
CCc1cc(C(=O)N2CCN(C(=O)c3ccccc3)CC2)sc1C | i | i | ? | i | 5µM | i
O=C(C1=C[C@H](c2ccc3c(c2)OCO3)C[C@H](OCc2ccc(CO)cc2)O1)N1CCN(Cc2ccc3c(c2)OCO3)CC1 | i | i | ? | ? | i | i
Cc1cc(C)c2sc(N(CCN(C)C)C(=O)CCS(=O)(=O)c3ccccc3)nc2c1 | ? | ? | 18µM | 23µM | i | i
O=C(NNC(=S)NC(=O)c1ccco1)c1ccc(NC(=O)c2ccccc2)cc1 | i | ? | 20.6µM | 16.4µM | i | i
Cc1noc(C)c1C(=O)NCCc1c(C)[nH]c2ccccc12 | i | i | i | i | i | i
CCN(CC)CCn1c(=N)n(CCOc2ccccc2Cl)c2ccccc21 | nt | nt | 4.1µM | 3.7µM | i | ?
CCN(Cc1cccc(OC)c1)CC1CCCN(CCc2cccc(OC)c2)C1 (configuration not stated) | i | i | ? | 15µM | i | ?
CCOc1ccc(N=C(NN)c2ccc3ccccc3n2)cc1 | i | i | ? | ? | i | ?
O=C(COc1ccc(Cl)cc1Br)Nc1ccncc1 | i | i | 10µM | ? | i | ?
Cc1cc(C)cc(NC(=O)CSc2nc3c([nH]c4ccccc43)c(=O)n2-c2ccc(F)cc2)c1 | i | i | 21µM | 8.2µM | i | ?
C=CCc1ccccc1OCCNCc1ccccc1 | i | i | 16µM | ? | i | i
O=C(Nc1ccccc1C(=O)O)c1ccc(Br)o1 | i | i | i | i | i | i
COc1cc2cc(CCCOC(=O)c3cc(OC)c(OC)c(OC)c3)oc(=O)c2cc1OC | i | i | ? | i | i | i
CC(C)CNC(=O)c1coc(=O)c(Br)c1 | nt | nt | 0.82µM | 0.411µM | i | 14.1µM
CC(=O)c1cnc2ncnn2c1C | i | i | i | i | i | i
O=C(NCC1CCCCC1)C1(CC2CC(c3ccc(Cl)cc3)=NO2)CCNCC1 (configuration not stated) | nt | ? | 18.4µM | 23.1µM | i | ?
COc1ccc(/C=C/c2ccc3ccccc3[n+]2C)cc1OC | i | nt | 18µM | 13µM | i | i
SMILES | ATXN viability | ATXN2 expr inh | DT40 TDP1 no CPT | TDP1 cell CPT | HepG2 tox | TGFb inhibitor
CCC(=O)Nc1ccc2c(c1)OC[C@@H](C)N(Cc1ccccc1F)C[C@@H](C)[C@@H](OC)CN(C)C2=O | nt | nt | i | i | nt | nt
Cc1c(C(=O)O)[nH]c2c1C(=O)CC(c1ccc(C(C)(C)C)cc1)C2 (configuration not stated) | i | i | i | i | i | i
CCc1cccc(C)c1NC(=O)CCn1c(=O)c2cccn2c2ccccc21 | nt | nt | 23µM | ? | i | i
O=S(=O)(c1ccc(Cl)cc1)c1nc(-c2ccccc2Br)oc1N1CCOCC1 | i | i | 23.1µM | 18.4µM | i | i
CCOC(=O)c1cccc(NC(=O)CCS(=O)(=O)c2ccc3c(c2)CC(=O)N3C)c1 | i | i | i | i | i | ?
NC(c1csc(Nc2ccc(C(F)(F)F)cn2)n1)C1CCCCC1 (configuration not stated) | i | ? | 20.6µM | 23.1µM | i | ?
CCCOc1ccc(C(=O)Nc2cccnc2)cc1 | i | nt | ? | ? | i | i
Cc1ncc(CO)c(/C=N/NC(=S)Nc2ccc(Cl)c(Cl)c2)c1O | i | nt | 13µM | 16µM | i | ?
O=C1CCCc2c1cc(C(=O)NCc1ccco1)c(=O)n2-c1ccc(Cl)cc1 | i | i | i | i | i | i
O=C(NCCc1ccc(O)c(Br)c1)c1ccc(Br)o1 | i | i | i | i | nt | nt
Cc1oc2ccc(O)c(CN(C)Cc3ccccc3)c2c1C(=O)Nc1cccc(Cl)c1C | nt | nt | 6.51µM | 6.51µM | i | i
Cc1ccc(-c2cc(C(=O)OCC(=O)c3ccccc3)c3cccc(Cl)c3n2)cc1 | i | i | 6.5µM | ? | i | i
CCC/C=C/c1ccc(CN2C(CC(C)C)C(=O)N(Cc3cn(Cc4ccco4)nn3)CCS2(=O)=O)cc1 (configuration not stated) | ? | ? | ? | ? | i | 16µM
COc1cc(-c2coc3c(C(=O)NC4CCCCC4)cccc23)ccc1O | ? | ? | ? | 18µM | i | i
O=C(C1CCCCC1)N(CCN1CCN(c2ccccc2CO)CC1)c1ccccn1 | nt | nt | 10µM | ? | nt | nt
O=S(=O)(c1ccc(NC(=S)NC23CC4CC(CC(C4)C2)C3)cc1)N1CCCCC1 | ? | nt | 21µM | ? | i | i
CC(=O)c1ccc(NS(=O)(=O)c2ccc(-c3cnc(C4CC4)o3)cc2)cc1 | i | i | ? | i | i | i
CCOC(=O)C1(C)C=C(Nc2cccc(C(=O)O)c2)C(=O)N1c1ccccc1 (configuration not stated) | i | i | i | ? | i | i
Cc1oc(C)c2c(=O)cc(-c3ccc4c(c3)OCO4)cc(OC(=O)c3ccccc3Br)c12 | ? | i | ? | 16µM | i | i
O=C1C2C(C(=O)N1CCN1CCN(Cc3ccc([N+](=O)[O-])cc3)CC1)[C@H]1C=C[C@@H]2C1 (some centres not stated) | ? | i | ? | i | i | i
CCc1nc2ccc(C(=O)NCCOc3ccc(OC)cc3)cn2c1N(CC)Cc1ccc(OC)c(OC)c1 | i | i | 21µM | 21µM | i | ?
COc1ccc(-c2cc(C(=O)N3CCCCCC3)c3ccccc3n2)cc1 | i | i | ? | ? | i | i
CCOC(=O)/C(=N/Nc1ccc(C)cc1)S(=O)(=O)c1ccc(Cl)cc1 | i | i | ? | 16µM | i | i
CCCOc1ccc(CNC(=O)CN2C(=O)c3cccnc3Oc3ccc(C)cc32)cc1 | nt | nt | ? | 23µM | i | i
